Test results from ChEMBL document CHEMBL3988442, “University of Dundee, Small-Polar-MMV Screening Library” (2021).
About 1,200 (3.2%) of roughly 38,000 compounds showed an effect of 50% or more. The median lay at about -58%. What follows is part of a selection rich in strong results, with near analogues and random picks from the rest.

System: Plasmodium falciparum
Experiment: Calibr Malaria Delayed Death Assay SOP
Assay type: functional, organism-based
Set-up: scale not given: in the data most compounds retested in dose-response had high values
Conditions: concentration 4.99e-06 (unit not given; other assays of the set use mol/L)

| Compound | Percent Effect [%] |
| --- | --- |
| CSCC[C@@H](CO)NC(=O)c1sc(-c2ccc(Cl)cc2)nc1C | -102.9 |
| O=C(NCc1ccco1)[C@H]1CC[C@@H]2[C@@H](CCN2Cc2cccnc2)O1.O=C(O)C(F)(F)F.O=C(O)C(F)(F)F | -37.9 |
| CCN(C(=O)CN1CCCC1c1ccc(OC)cc1)c1ccccc1 (stereo not given) | 17.94 |
| O=C(CCCNCc1ccc(Cl)c2cccnc12)NC1CC1 | 8.752 |
| CN1CCC(N(C)C[C@H]2CC[C@@H](Cc3cccc(O)c3)O2)CC1 | 56.23 |
| Cc1nc(CO[C@H]2CN(Cc3cccs3)[C@@H]3COC[C@H]23)cs1.O=C(O)C(F)(F)F.O=C(O)C(F)(F)F | -73.25 |
| c1cnn(CC2CN(Cc3nnc(C4CC4)o3)CCO2)c1 (stereo not given) | -40.41 |
| COc1cc(NC(=O)NCC2CCCO2)cc(OC)c1 (stereo not given) | -111.7 |
| CN(C)CCN1CCN(C)c2nc(-c3ccccc3)ncc2C1=O | -20.71 |
| CCCNS(=O)(=O)Cc1ccc(Br)cc1 | -18.14 |
| CN1[C@H](Cn2cccn2)C[C@@H]2CN(C(=O)Cc3cccs3)CC[C@@H]21 | -36.35 |
| Cc1csc2ncnc(N3CCCC(Cn4cc(C(C)(C)O)nn4)C3)c12 (stereo not given) | -82.82 |
| CCN1CC2(CC1=O)CN(C(=O)c1ccco1)CCN(C(=O)C(C)C)C2 (stereo not given) | -62.73 |
| Cc1csc(C2(NC(=O)CCNC(=O)C(C)(C)C)CCCC2)n1 | -41.74 |
| CC(C)n1cnnc1C1CCCN(S(=O)(=O)CC2CCCC2)C1 (stereo not given) | -66.23 |
| CC(C)(C)c1nccc(N2CCN(C3CCS(=O)(=O)C3)CC2)n1 (stereo not given) | -36.45 |
| CCCS(=O)(=O)N1CCOC2(CCCN(Cc3ccccn3)C2)C1.O=C(O)C(F)(F)F (stereo not given) | -25.77 |
| CN1CCCC1CCn1ccnc1-c1nc(-c2ccccc2)no1 (stereo not given) | 57.38 |
| Cn1cc(I)c(C(=O)NC2CCCCC2)n1 | -69.52 |
| Cc1ccc(C(=O)N2CCC3(CCC(=O)N(C(C)C)C3)CC2)c(O)c1 | -20.48 |
| C[C@]1(O)CN(Cc2cccc(C(=O)O)c2)CC[C@@H]1Oc1cccc(F)c1 | -94.06 |
| COc1cccc(CN2CC3(CCNCC3)CCC2=O)c1OC | 6.381 |
| Cc1ncc(CNC(=O)N(CCCO)C2CCc3ccccc32)s1 (stereo not given) | -63.88 |

| Compound | Percent Effect [%] |
| --- | --- |
| COc1cccc(-c2cc(CN)ccc2F)c1F | -75.66 |
| CN(Cc1ccccn1)C1CCC[C@@H]2CN(CC3CC3)C[C@H]12.O=C(O)C(F)(F)F.O=C(O)C(F)(F)F (stereo not given in full) | 68.03 |
| Cc1cc(C(=O)N2CCCC2)ccc1NCc1nc(CC(C)C)no1 | -36.08 |
| O=C(COCC1CC1)Nc1ncccc1I | -99.18 |
| CC1=C(CCN2C[C@H](O)[C@@H](N3CCOCC3)C2)C(C)(C)CCC1 | 77.23 |
| CN1CCC2(CC1)C(=O)N(c1cccnc1)c1ccc(F)cc12.Cl | 58.26 |
| CS(=O)(=O)N1CCc2c(cccc2NC(=O)NC2CCCC2)C1 | -76.44 |
| CC(C)Nc1nc(N2CCCC2)nc2c1CCN(S(C)(=O)=O)CC2.O=C(O)C(F)(F)F.O=C(O)C(F)(F)F | 51.48 |
| CS(=O)(=O)CCNC(=O)Nc1sc2ccccc2c1Cl | -106.1 |
| COc1cccc(Cn2ncnc2CNC(C)=O)c1 | -17.74 |
| O=C1CC(c2ccccc2F)c2c(n(C3CCCC3)[nH]c2=O)N1 (stereo not given) | -93.23 |
| Cn1cc(CN2CCC3(CC2)CN(c2cccnc2)C(=O)CO3)cn1 | -97.96 |
| O=C(NCc1ccco1)[C@@H]1CC[C@@H]2[C@@H](CCN2CC2CC2)O1.O=C(O)C(F)(F)F | 7.283 |
| Cc1cccc(-c2ncc(CNC(C)Cc3ncccc3C)cn2)c1 (stereo not given) | -10.25 |
| Cc1nc(CN2CCCC(N(C)Cc3cnn(C)c3)C2)no1 (stereo not given) | -49.27 |
| Cc1cnn(C2CN(CCOc3ccccc3C#N)C2)c1 | -94.34 |
| CC(=O)Nc1ccn(Cc2ccccc2)n1 | -105.1 |
| CCC(O)Cn1cc(C2=CCN(Cc3cc(O)nc(C)n3)CC2)cn1 (stereo not given) | -28.24 |
| CCn1nc(C)c2nc(C(C)C)nc(NCc3ccccn3)c21 | 36.29 |
| CCC[C@@H]1CN(C(=O)c2conc2-c2ccccc2)C[C@H]1N(C)C | 50.45 |
| Cc1nc(C)c(C)c(N2CCC(O)(c3ccc(F)cc3)CC2)n1 | -9.23 |
| N[C@H]1CC[C@@H](Nc2nccc(CCC(F)(F)F)n2)CC1 | 50.03 |
| Cc1cc(C(=O)N2CCn3cc(CN4CCCCC4)nc3C2)no1 | -18.56 |

| Compound | Percent Effect [%] |
| --- | --- |
| O=C(NC1CCN(CC2CC2)C1)N1CCC(OC2CCCCC2)CC1 (stereo not given) | 53.27 |
| O=C(Cn1ccc2ccc(F)cc21)NC[C@@H]1CCCN2CCCC[C@H]12 | 36.3 |
| Cc1ccc(OCCC(=O)N2CCOCC2c2ncon2)cc1C (stereo not given) | -113.3 |
| COc1ccccc1N1CCC(CNCc2c(C)nn(C)c2OC)C1 (stereo not given) | 51.83 |
| Cc1cc(I)c2c(c1)C(=O)C(CN1CCCC1)(CN1CCCC1)CO2 | -91.39 |
| COc1ccccc1CN(Cc1cccnc1)CC1CCCO1.O=C(O)CC(O)(CC(=O)O)C(=O)O (stereo not given) | -1.656 |
| COc1cccc(CN2CCC3(CC2)CCN(c2ncc(F)cn2)C3)c1.O=C(O)C(F)(F)F | -115 |
| CCn1cc(-c2cc(C(F)F)n3nc(CC(=O)O)nc3n2)cn1 | -21.51 |
| CCc1[nH]c2ccc(CNC(=O)c3cnc(N)nc3C)cc2c1C | -136.6 |
| Nc1nccc(N2CCC(c3cc(Cc4ccccc4)n[nH]3)CC2)n1 | 35.49 |
| Cc1cc(CNC(=O)c2ccno2)c(C)o1 | -93.35 |
| CC1=N[C@@]2(CC[C@@H]3CN(CC(=O)N(C)C)C[C@@H]32)C(=O)N1CC1CC1.O=C(O)C(F)(F)F | -113.5 |
| C=C/C=c1\c(=C/C)oc2c(NCc3ccccc3)ncnc12 | -45.75 |
| CC(=O)NC1CCN(c2c(C#N)cnc3c(C)cc(F)cc23)CC1 | 7.696 |
| Cc1nn(C)c(C)c1CCC(=O)N1CCc2sccc2C1 | -11.91 |
| COc1ncccc1C(=O)N1CC[C@H]2C[C@H](c3noc(C)n3)O[C@@H]2C1 | -68.36 |
| NCc1ccnc(Oc2ccccc2)c1 | -83.78 |
| Cc1nc(CN2CCCC(NCc3ccc4c(c3)CCO4)C2)no1 (stereo not given) | -110.8 |
| CSc1ccc(CNC2(c3ccc(F)cc3)CCOCC2)cc1 | 28.49 |
| Clc1cc(Cl)cc(CN2CCC(NCc3ncc[nH]3)CC2)c1 | 83.8 |
| CCc1ccc(CNC(=O)Cn2ccc3sccc3c2=O)cc1 | -94.67 |
| O=C(c1cc(Br)ccc1Cl)N1CCN(Cc2ccco2)CC1 | -2.5 |
| CNC(=O)C(C)S(=O)(=O)Cc1csc(-c2cccs2)n1 (stereo not given) | -44.96 |

| Compound | Percent Effect [%] |
| --- | --- |
| COc1cc(-c2ccc(F)c3c2OC(CN)C3)cc(OC)c1OC (stereo not given) | -14 |
| Cc1csc([C@H]2C[C@H]3CN(Cc4cc(C)on4)CC[C@@H]3O2)n1.O=C(O)C(F)(F)F | -119 |
| O=C(CCc1ccccc1)N1CCCCC1Cn1cccn1 (stereo not given) | -77.88 |
| COc1ccc(C(=O)CCC(=O)NCc2ncc(C)s2)cc1F | -71.69 |
| CC(C)C(NC(=O)NCCNc1ncccn1)c1cccs1 (stereo not given) | -40.63 |
| Cc1ccc(CN2CCCC3(CCN(Cc4ccoc4)CC3)C2)cc1.O=C(O)C(F)(F)F.O=C(O)C(F)(F)F | 79.2 |
| Cc1cccc(CN2CC3(CCN(Cc4ccco4)CC3)OCC2=O)n1.O=C(O)C(F)(F)F.O=C(O)C(F)(F)F | -46.8 |
| CCc1nc(CC(=O)N2CCCC2c2c(C)nn(C)c2OC)cs1 (stereo not given) | -39.25 |
| Cc1cnc(C(=O)N2CCOCC2C)cn1 (stereo not given) | -104.7 |
| CC(NCCN1CCC(N(C)C)CC1)c1ccc(F)cc1N(C)C (stereo not given) | 55.63 |
| CC(C)[C@H]1CN(C2Cc3ccccc3C2)C[C@@H]1NS(C)(=O)=O | 31.34 |
| Cn1nc2c(c1NC(=O)c1ccc(C3CCCN3C3CCC3)s1)CCC2 (stereo not given) | 4.44 |
| CSc1ccc(-c2nc(CN3CCC(C(N)=O)CC3)c(C)o2)cc1 | -89.92 |
| Cc1ncsc1C(=O)NCCNc1ncccn1 | -77.02 |
| O=C(Nc1ccc(=O)n(Cc2ccccc2Cl)c1)C1CC1 | -14.36 |
| CC[C@@H]1N(Cc2nccs2)CCC[C@]12CCC(=O)N2CCOC.O=C(O)C(F)(F)F | -51.09 |
| Cc1ccc(C(CNCC2CC2)N2CCOCC2)s1 (stereo not given) | 23.83 |
| Cc1cccc(-n2cc(CN3CCN(C)[C@@H]4CS(=O)(=O)C[C@@H]43)cn2)c1 | -99.09 |
| CCN1CCC(Cn2ccc3c(OC)c(OC)ccc3c2=O)C1 (stereo not given) | 20.65 |
| Cc1ccc(S(=O)(=O)N(CC(N)=O)CC(C)C)cc1C | -27.83 |
| CN(C)CCN(Cc1ccc(Cl)cc1)C(=O)c1ccn(C)c(=O)c1 | -75.96 |
